# Measured values from PubChem BioAssay.
# Activity calls are given as the source filed them.
# Legend:
# [1] = binders of probe aFSTL3 on microarray, primary screen, stem cell growth factor project, biochemical, small-molecule microarray, fluorescence 635/667 (AID 1064); conditions: higher = more signal;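 note: measures binding of the biotinylated anti-FSTL3 antibody to printed compounds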
# [2] = binders from COS7 lysate, DM2A8 probe, primary screen, torsin A project, cell lysate, small-molecule microarray, fluorescence 635/667 (AID 1065); conditions: higher = more signal, COS7 lysate expressing mutant human TOR1A
# [3] = binders of probe aFGF2 on microarray, primary screen, stem cell growth factor project, biochemical, small-molecule microarray, fluorescence 635/667 (AID 1067); conditions: higher = more signal;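 note: measures binding of biotinylated aFGF2 protein to printed compounds on slides; z-score merges feature fluorescence and signal-to-noise across triplicate slides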
# [4] = binders of probe aFGF10 on microarray, primary screen, stem cell growth factor project, biochemical, small-molecule microarray, fluorescence 635/667 (AID 1071); conditions: higher = more signal;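 note: score merges 667 nm spot intensity and signal to noise from triplicate slides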
# [5] = target: Neurogenic locus notch homolog protein 2 (Homo sapiens) (UniProt Q04721); test: Notch2 binders on small-molecule microarrays, primary screen, biochemical, small-molecule microarray, 635 nm fluorescence, stem cell growth factors (AID 1073); conditions: Notch2 binding, higher = more signal
# Chain of Neurogenic locus notch homolog protein 2 (Homo sapiens) (Q04721 whole entry, looked up, canonical isoform): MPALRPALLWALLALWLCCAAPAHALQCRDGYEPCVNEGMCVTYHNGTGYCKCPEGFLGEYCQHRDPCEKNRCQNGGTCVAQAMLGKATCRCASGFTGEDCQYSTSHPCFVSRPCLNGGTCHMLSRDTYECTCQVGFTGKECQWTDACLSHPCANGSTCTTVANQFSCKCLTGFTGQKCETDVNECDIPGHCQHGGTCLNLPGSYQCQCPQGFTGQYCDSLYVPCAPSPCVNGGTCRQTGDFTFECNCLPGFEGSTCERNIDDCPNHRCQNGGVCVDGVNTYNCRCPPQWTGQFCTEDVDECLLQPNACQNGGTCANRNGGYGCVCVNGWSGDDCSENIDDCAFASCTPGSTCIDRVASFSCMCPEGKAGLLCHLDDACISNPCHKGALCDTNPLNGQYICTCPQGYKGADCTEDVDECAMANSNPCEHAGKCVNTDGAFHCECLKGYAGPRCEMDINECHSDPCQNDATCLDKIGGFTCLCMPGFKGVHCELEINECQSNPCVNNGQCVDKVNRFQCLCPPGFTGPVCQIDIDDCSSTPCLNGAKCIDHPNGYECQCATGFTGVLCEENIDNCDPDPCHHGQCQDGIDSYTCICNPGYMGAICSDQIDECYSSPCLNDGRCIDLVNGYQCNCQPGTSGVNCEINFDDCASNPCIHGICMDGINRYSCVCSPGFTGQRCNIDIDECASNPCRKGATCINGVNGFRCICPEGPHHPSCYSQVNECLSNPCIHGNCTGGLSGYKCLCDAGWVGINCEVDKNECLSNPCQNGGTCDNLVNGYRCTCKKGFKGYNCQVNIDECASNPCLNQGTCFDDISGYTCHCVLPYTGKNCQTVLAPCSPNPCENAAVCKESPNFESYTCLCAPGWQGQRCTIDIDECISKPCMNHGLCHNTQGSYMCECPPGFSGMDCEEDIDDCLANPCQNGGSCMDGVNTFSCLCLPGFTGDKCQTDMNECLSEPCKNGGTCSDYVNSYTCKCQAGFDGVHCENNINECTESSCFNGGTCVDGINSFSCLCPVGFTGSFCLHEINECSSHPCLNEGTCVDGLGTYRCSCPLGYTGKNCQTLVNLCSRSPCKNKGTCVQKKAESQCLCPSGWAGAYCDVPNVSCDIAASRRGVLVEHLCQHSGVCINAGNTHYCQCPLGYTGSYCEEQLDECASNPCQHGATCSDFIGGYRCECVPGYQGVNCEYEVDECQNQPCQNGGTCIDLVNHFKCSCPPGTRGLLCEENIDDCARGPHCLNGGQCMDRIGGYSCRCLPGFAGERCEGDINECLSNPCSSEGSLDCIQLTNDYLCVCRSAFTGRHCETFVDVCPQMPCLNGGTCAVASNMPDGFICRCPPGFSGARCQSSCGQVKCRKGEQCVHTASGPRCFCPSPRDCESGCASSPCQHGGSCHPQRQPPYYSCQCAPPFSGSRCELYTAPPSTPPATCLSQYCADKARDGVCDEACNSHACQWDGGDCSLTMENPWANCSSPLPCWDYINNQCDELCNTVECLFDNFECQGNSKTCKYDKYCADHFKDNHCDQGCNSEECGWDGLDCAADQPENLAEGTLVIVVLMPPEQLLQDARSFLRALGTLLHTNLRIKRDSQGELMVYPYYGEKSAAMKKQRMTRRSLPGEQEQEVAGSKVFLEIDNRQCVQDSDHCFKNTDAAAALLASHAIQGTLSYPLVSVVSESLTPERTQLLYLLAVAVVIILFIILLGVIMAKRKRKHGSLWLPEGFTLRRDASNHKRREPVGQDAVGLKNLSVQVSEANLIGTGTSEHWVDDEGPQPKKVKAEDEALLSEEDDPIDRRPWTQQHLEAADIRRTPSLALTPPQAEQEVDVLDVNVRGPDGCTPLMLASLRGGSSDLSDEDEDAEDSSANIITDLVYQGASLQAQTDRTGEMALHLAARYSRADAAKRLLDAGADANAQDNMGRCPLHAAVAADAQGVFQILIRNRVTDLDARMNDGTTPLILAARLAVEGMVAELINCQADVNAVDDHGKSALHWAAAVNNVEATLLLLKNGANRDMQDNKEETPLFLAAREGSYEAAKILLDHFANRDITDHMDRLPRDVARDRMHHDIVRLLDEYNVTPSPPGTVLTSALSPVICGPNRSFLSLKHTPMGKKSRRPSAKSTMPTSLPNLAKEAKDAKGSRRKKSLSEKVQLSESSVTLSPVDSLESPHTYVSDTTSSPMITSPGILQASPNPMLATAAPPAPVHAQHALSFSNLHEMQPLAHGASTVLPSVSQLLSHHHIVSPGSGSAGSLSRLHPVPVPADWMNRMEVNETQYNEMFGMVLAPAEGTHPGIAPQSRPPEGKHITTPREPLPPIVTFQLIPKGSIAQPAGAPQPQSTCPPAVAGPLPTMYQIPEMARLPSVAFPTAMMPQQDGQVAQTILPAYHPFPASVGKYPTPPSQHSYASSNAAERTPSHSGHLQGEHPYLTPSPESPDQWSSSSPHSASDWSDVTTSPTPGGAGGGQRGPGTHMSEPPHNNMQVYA
# [6] = target: Pro-neuregulin-1, membrane-bound isoform (Homo sapiens) (UniProt Q02297); test: NRG1 binders on small-molecule microarrays, primary screen, psychiatric disease protein project, biochemical, small-molecule microarray, fluorescence 635/667 (AID 1075); conditions: NRG1 binding, 635 nm fluorescence, higher = more signal;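 note: score combines 667 nm spot fluorescence with signal to noise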
# Chain of Pro-neuregulin-1, membrane-bound isoform (Homo sapiens) (Q02297 whole entry, looked up, the tested form may be a part, canonical isoform): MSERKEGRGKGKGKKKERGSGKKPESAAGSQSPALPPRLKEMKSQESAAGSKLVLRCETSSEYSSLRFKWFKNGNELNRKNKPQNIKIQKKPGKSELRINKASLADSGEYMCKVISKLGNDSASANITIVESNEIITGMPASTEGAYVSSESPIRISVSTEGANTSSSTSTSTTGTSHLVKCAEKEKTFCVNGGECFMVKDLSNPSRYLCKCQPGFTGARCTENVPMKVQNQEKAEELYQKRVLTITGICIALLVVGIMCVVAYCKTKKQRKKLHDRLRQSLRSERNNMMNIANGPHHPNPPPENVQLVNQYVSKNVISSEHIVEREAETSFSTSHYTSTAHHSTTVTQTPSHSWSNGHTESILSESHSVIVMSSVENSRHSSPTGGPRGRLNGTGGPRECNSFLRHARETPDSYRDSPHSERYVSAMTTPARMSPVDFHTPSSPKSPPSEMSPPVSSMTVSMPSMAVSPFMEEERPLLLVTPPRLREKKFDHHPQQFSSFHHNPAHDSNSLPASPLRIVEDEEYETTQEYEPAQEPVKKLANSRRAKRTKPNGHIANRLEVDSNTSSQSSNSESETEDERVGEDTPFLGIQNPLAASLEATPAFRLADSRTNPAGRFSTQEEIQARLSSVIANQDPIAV
# [7] = system: Neuregulin-1 EGF-like domain; test: binders of neuregulin-1 EGF-like domain, primary screen, biochemical, small-molecule microarray, 635 nm fluorescence (AID 1081); conditions: small-molecule microarray binding, higher = more signal;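 note: binding of the protein to compounds printed on small-molecule microarray slides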
# [8] = FRG1 promoter luciferase signal modulators, primary screen, FRG1 inhibition for FSHD, cell-based, C2C12 myotubes, firefly/Renilla luciferase, luminescence (AID 1084); conditions: higher = more signal, called active from +8 up or from −8 down
# [9] = binders of probe aFST on microarray, primary screen, stem cell growth factor project, biochemical, small-molecule microarray, fluorescence 635/667 (AID 1086); conditions: higher = more signal;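 note: score merges 667 nm fluorescence with signal-to-noise of each printed compound spot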
# [10] = binders of probe aHhip on microarray, primary screen, stem cell growth factor project, biochemical, small-molecule microarray, fluorescence 635/667 (AID 1087); conditions: higher = more signal;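 note: score merges spot fluorescence at 667nm with spot signal to noise ratio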
# [11] = system: PRMT1 (protein arginine N-methyltransferase 1); test: PRMT1 binders on small-molecule microarrays, primary screen, biochemical, small-molecule microarray, 635 nm fluorescence (AID 1088); conditions: small-molecule microarray binding, higher = more signal;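 note: binding of Prmt1 protein to compounds spotted on small-molecule microarray slides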
# [12] = yeast growth modulation, basal conditions, primary screen, YJM789 clinical isolate, OD600, 24 h (AID 1089);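 note: growth of clinical yeast isolate S. cerevisiae YJM 789 seeded 1000 cells per well; test concentration not given here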; conditions: S. cerevisiae YJM789 growth, higher = more signal, called active from +8 up or from −8 down
# [13] = fission yeast growth modulation, primary screen, strain 972, OD600, 24 h, no modulator (AID 1090);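 note: basal condition with compound alone and no growth modifier present; test concentration not given here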; conditions: S. pombe 972 growth, higher = more signal, called active from +8 up or from −8 down
# [14] = S. cerevisiae growth modulation with rapamycin, primary screen, strain BY4716, OD600, 96 h (AID 1091); conditions: higher = more signal, called active from +8 up or from −8 down; note: test concentration not given here
# [15] = target: Torsin-1A-interacting protein 2 (Homo sapiens) (UniProt Q8NFQ8); test: LULL1 binders on small-molecule microarray, primary screen, cell lysate, human LULL1 lysate, 635/667 nm fluorescence (AID 1092); conditions: hLULL1 lysate binding, 635 nm fluorescence, higher = more signal;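 note: probe is lysate of COS7 cells overexpressing human LULL1; score merges per-feature 667 nm fluorescence with signal-to-noise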
# Chain of Torsin-1A-interacting protein 2 (Homo sapiens) (Q8NFQ8 whole entry, looked up): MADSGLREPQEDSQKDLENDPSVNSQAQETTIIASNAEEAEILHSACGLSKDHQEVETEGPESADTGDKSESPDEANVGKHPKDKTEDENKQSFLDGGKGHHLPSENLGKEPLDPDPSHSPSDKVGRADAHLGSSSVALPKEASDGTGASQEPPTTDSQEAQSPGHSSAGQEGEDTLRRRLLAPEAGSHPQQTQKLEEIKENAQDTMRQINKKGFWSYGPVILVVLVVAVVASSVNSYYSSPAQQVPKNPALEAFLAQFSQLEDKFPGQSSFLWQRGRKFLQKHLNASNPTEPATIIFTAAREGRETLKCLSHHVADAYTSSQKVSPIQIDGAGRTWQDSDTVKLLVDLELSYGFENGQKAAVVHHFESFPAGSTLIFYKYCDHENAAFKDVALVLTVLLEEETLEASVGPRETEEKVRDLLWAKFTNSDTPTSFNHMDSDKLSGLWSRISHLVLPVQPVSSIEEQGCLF
# [16] = E. coli growth modulation, two-sided OD650, primary screen, E. coli filamentation project, strain DRC41, 24 h (AID 1093); conditions: OD650, 24 h, higher = more signal, called active from +8 up or from −8 down;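 note: MC1000 strain lacking acrAB efflux and sulA so SOS filamentation is blocked; test concentration not given here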
# [17] = small-molecule microarray binders of probe aLefty2, primary screen, biochemical, biotinylated probe, 635/667 nm fluorescence (AID 1094); conditions: higher = more signal;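 note: score merges spot fluorescence near 667 nm with spot signal-to-noise ratio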
# [18] = system: Noggin (protein binding on small-molecule microarray); test: Noggin binders on small-molecule microarray, primary screen, biochemical, 635/667 nm fluorescence (AID 1095); conditions: 635 nm fluorescence, higher = more signal;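 note: score merges 667 nm feature fluorescence with signal to noise over triplicate slides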
# [19] = target: Neurogenic locus notch homolog protein 3 (Homo sapiens) (UniProt Q9UM47); test: NOTCH3 binders on small-molecule microarray, primary screen, biochemical, 635/667 nm fluorescence (AID 1096); conditions: NOTCH3 binding, 635 nm fluorescence, higher = more signal
# [20] = small-molecule microarray binders of probe aEGFR, primary screen, biochemical, biotinylated probe, 635/667 nm fluorescence (AID 1097); conditions: higher = more signal;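 note: probe is a biotinylated anti-EGFR antibody binding compounds printed on slides; score combines fluorescence near 667 nm and signal to noise of each spot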
Compound,composite z-score [1],composite z-score [2],composite z-score [3],composite z-score [4],composite z-score [5],composite z-score [6],composite z-score [7],z-score [8],composite z-score [9],composite z-score [10],composite z-score [11],z-score [12],z-score [13],z-score [14],composite z-score [15],z-score [16],composite z-score [17],composite z-score [18],composite z-score [19],composite z-score [20]
CON=C(C)CCC(=O)OC[C@H]1O[C@H](c2ccccc2)C=C[C@@H]1Oc1ccc(OC)cc1,-0.0269,0.0837,-0.0504,0.111,-0.272,-0.351,-0.0622,1.89 (inactive),0.308,-0.131,0.0846,1.34 (inactive),-0.241 (inactive),1.4 (inactive),-0.225,0.403 (inactive),-0.176,0.411,-0.0061,-0.0783
CCOC(=O)CCN1C(=O)[C@H]2[C@H]3[C@H](O)[C@H](O)CC(=NNC(=O)OCc4ccccc4)[C@@H]3CC[C@H]2C1=O,-0.326,0.695,-0.158,0.504,0.88,0.716,0.971,-0.518 (inactive),0.111,-0.189,1.05,-0.662 (inactive),0.279 (inactive),-0.598 (inactive),0.967,0.826 (inactive),-0.23,0.713,1.01,-0.0688
COC(=O)[C@H](C)NC(=O)CCC1CC(OC(=O)NCc2ccc3c(c2)OCO3)CC2(CCCC(COC(=O)NCC3CCCCC3)O2)O1 (stereo not given in full),-0.632,0.0369,-0.0158,0.847,1.08,0.586,1.18,0.0762 (inactive),0.315,0.231,1.46,0.147 (inactive),0.803 (inactive),1.45 (inactive),2.28,-0.0678 (inactive),-0.0576,1.1,1.1,-0.0139
O=C1CCCC(C2=CCCCC2=O)C1 (stereo not given),-0.31,0.213,-0.0895,0.0787,0.312,-0.3,0.165,0.222 (inactive),0.0915,0.157,0.0732,0.222 (inactive),0.65 (inactive),0.6 (inactive),-0.168,0.455 (inactive),0.02,0.546,0.0934,-0.029
COc1ccc(O[C@H]2C=C[C@@H](c3ccccc3)O[C@@H]2COC(=O)CCC(C)=NO[C@@H]2O[C@H](COC(C)=O)[C@@H](OC(C)=O)[C@H](OC(C)=O)[C@H]2OC(C)=O)cc1,-0.468,0.135,-0.152,0.608,0.424,-0.0533,0.929,1.09 (inactive),0.247,-0.236,1.44,1.2 (inactive),1.03 (inactive),0.865 (inactive),0.727,0.271 (inactive),-0.253,0.749,1.1,-0.0271
CC(CCN1CCc2nc(-c3ccccc3)c(-c3ccccc3)cc2C1)=NOC[C@@H](O)COCc1ccco1,-0.278,0.424,-0.0598,0.111,0.303,0.268,0.792,0.515 (inactive),-0.0187,-0.261,0.651,-0.544 (inactive),-1.45 (inactive),-3.75 (inactive),0.0955,0.845 (inactive),-0.176,0.806,0.481,-0.083
CO[C@@H]1COC(=O)[C@H](CCSC)NC(=O)CC=C[C@@H](C)COC(=O)CCC[C@H]1C,-0.994,2.94,-0.167,0.114,-0.559,-1.28,1.15,0.0651 (inactive),1.41,-0.161,1.55,-1.16 (inactive),0.583 (inactive),-1.25 (inactive),-0.86,-0.0886 (inactive),-0.0225,1.82,0.249,0.232
CON=CC[C@@H]1C=C[C@H](OC(C)=O)[C@@H](COC(C)=O)O1,-0.043,0.0682,-0.0006,0.119,0.255,-0.189,-0.686,0.41 (inactive),0.143,0.151,0.0622,0.586 (inactive),0.141 (inactive),0.35 (inactive),0.172,-0.0614 (inactive),0.253,0.532,-0.0592,-0.184
COC(=O)[C@H](C)NC(=O)CCC1CC(OC(=O)NCc2cccc3ccccc23)CC2(CCCC(COC(=O)NCC(c3ccccc3)c3ccccc3)O2)O1 (stereo not given in full),-0.766,0.233,-0.0092,0.532,1.23,0.917,0.801,2.44 (inactive),0.157,-0.134,1.48,-0.797 (inactive),0.104 (inactive),-0.691 (inactive),2.99,0.0609 (inactive),-0.166,0.661,1.09,-0.0509
